# From PubChem BioAssay (NCATS)
# Inconclusive results are not listed. A call without a number means that no potency is given here. A number with no mark means an inactive call. Calls of active or inactive are those of the source. The call rests on the fitted dose curve; in most records, active means well fitted cell-killing curve with a large enough effect; inconclusive means small, poorly fitted or top-dose-only effect, or effect the other way; inactive means flat fitted curve, though single readings scatter.
# Assays:
# Assay in all cases: Primary qHTS to identify gynecologic anti-cancer compounds using libraries of approved drugs and bioactive compounds (AID 1345084); further: nearly all actives have a fitted effect of over 55% in size
# Details in all cases: Gynecologic cancer cell panel viability, ATPlite luminescence, 48 h; series mostly up to 57.5 µM
# PA-1 = test system: PA-1
# Method in brief: (§1)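 Five-point cytotoxicity, 48 h drug exposure at 37 C, 5% CO2, on cells seeded 16 h beforehand. ATP content read by ATPlite luminescence.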
# SKOV3 = test system: SKOV3
# Method in brief: as §1
# Tov-21-G = test system: Tov-21-G
# Method in brief: as §1
# Tov112D = test system: Tov112D
# Method in brief: as §1
# Potency means the concentration at half of the fitted maximal effect.
compound,measurement,setting,value
CCNC(=O)Nc1ccc(-c2nc3c(c(N4CCOCC4C)n2)CCN(C2COC2)C3)cc1 (stereo unspecified),Potency,PA-1,2.24 µM (active)
C=C(C)C1CC(O)C(C)C12CC(O)C1(C)OC1C2O (stereo unspecified),Potency,PA-1,8.91 µM (active)
same,Potency,SKOV3,7.94 µM (active)
COc1ccc(C2(CNC(=O)c3ccc(NC(=O)c4ccco4)cc3)CCOCC2)cc1,Potency,PA-1,inactive
same,Potency,SKOV3,inactive
same,Potency,Tov-21-G,inactive
NC(=O)N1CCC(CC(=O)N2CCC(C3c4ncc(Br)cc4CCc4cc(Cl)cc(Br)c43)CC2)CC1 (stereo unspecified),Potency,PA-1,inactive
same,Potency,SKOV3,inactive
same,Potency,Tov-21-G,inactive
Cc1cc(C(=O)Nc2cc(Oc3ccc4nc(NC(=O)C5CC5)cn4n3)ccc2C)n(C)n1,Potency,PA-1,inactive
same,Potency,SKOV3,10 µM (active)
Cn1ncc(Cl)c1-c1cc(C(=O)N[C@H](CN)Cc2cccc(F)c2)sc1Cl,Potency,PA-1,25.1 µM (active)
same,Potency,SKOV3,14.1 µM (active)
same,Potency,Tov-21-G,1.58 µM (active)
Oc1ccc(-c2cnc3ccc(NCc4ccco4)nn23)cc1,Potency,PA-1,28.2 µM (active)
same,Potency,SKOV3,14.1 µM (active)
CC1(C)CC[C@]23CO[C@@]4(CCC5[C@@]6(C)CC[C@H](O[C@@H]7OC[C@H](O[C@@H]8O[C@H](CO)[C@@H](O)[C@H](O)[C@H]8O[C@@H]8OC[C@@H](O)[C@H](O)[C@H]8O)[C@H](O)[C@H]7O[C@@H]7O[C@H](CO)[C@@H](O)[C@H](O)[C@H]7O)[C@@](C)(CO)C6CC[C@@]5(C)[C@]4(C)C[C@H]2O)[C@@H]3C1 (stereo partly specified),"activity change, negative = cytotoxicity",PA-1,-25.5% [at 11.6 µM]
COc1cccc(-c2cn(-c3ccc(CCN4CCC(O)CC4)cc3)c3ncnc(N)c23)c1,Potency,PA-1,12.6 µM (active)
same,Potency,SKOV3,8.91 µM (active)
same,Potency,Tov-21-G,17.8 µM (active)
O=C(NC1CCN(CCCCC2(C(=O)NCC(F)(F)F)c3ccccc3-c3ccccc32)CC1)c1ccccc1-c1ccc(C(F)(F)F)cc1,Potency,PA-1,31.6 µM (active)
C[C@@H]1C[C@H](C)CN(CCC(=O)Nc2ccc(Br)cc2)C1,Potency,PA-1,inactive
same,Potency,SKOV3,inactive
same,Potency,Tov-21-G,inactive
CNC1CN(c2ccc3c(=O)c(C(=O)O)cn(-c4nccs4)c3n2)CC1OC (stereo unspecified),Potency,PA-1,1.41 µM (active)
O=C(Nc1ccnc(NC(=O)C2CC2)c1)c1c(Cl)cccc1Cl,Potency,PA-1,15.8 µM (active)
same,Potency,SKOV3,inactive
Cc1[nH]c(/C=C2\C(=O)Nc3ccc(S(=O)(=O)N(C)c4cccc(Cl)c4)cc32)c(C)c1C(=O)N1CCN(C)CC1,Potency,PA-1,inactive
same,Potency,SKOV3,inactive
same,Potency,Tov-21-G,inactive
CCCC1(CCC)CCC2(CCN(CCCN(CC)CC)C2)CC1,Potency,PA-1,5.01 µM (active)
same,Potency,SKOV3,7.94 µM (active)
same,Potency,Tov-21-G,6.31 µM (active)
C[C@@H](Nc1ncnc2[nH]c(-c3ccc(O)cc3)cc12)c1ccccc1,Potency,PA-1,inactive
COc1ccc(-c2cc3onc(-c4ccncc4)c3c(=O)n2C)cc1,Potency,PA-1,inactive
same,Potency,SKOV3,1.78 µM (active)
same,Potency,Tov-21-G,inactive
CC(=O)OC1[C@H]2[C@@H](C[C@@H](C)[C@@H]3C=CC(=O)[C@@]13C)OC(=O)[C@@H]2C (stereo partly specified),Potency,PA-1,35.5 µM (active)
CCC1C(=O)N(C)c2cnc(Nc3ccc(C(=O)NC4CCN(C)CC4)cc3OC)nc2N1C1CCCC1 (stereo unspecified),Potency,PA-1,1.78 µM (active)
same,Potency,SKOV3,6.31 µM (active)
C[C@@H](N[C@H]1CCCC[C@@H]1NC(=O)c1ccc(Cl)cc1)c1cccc2ccccc12,Potency,PA-1,inactive
same,Potency,SKOV3,31.6 µM (active)
same,Potency,Tov-21-G,inactive
CC(=O)C1=CCC2C3CC=C4CC(O)CC(O)C4(C)C3C(O)CC12C (stereo unspecified),Potency,PA-1,inactive
NCCOc1cc(C(=O)Nc2cc(OCCN)c3ccccc3n2)nc(C(=O)Nc2cc(OCCN)c3ccccc3n2)c1,Potency,PA-1,7.94 µM (active)
same,Potency,SKOV3,8.91 µM (active)
O=C1C[C@]23C=CCN4CCC5c6cc7c(cc6N1[C@@]5(CC2)C43)OCO7 (stereo partly specified),Potency,PA-1,inactive
COc1cc2c(NC3CCN(C(C)C)CC3)nc(N3CCC(F)(F)CC3)nc2cc1OCCCN1CCCC1,Potency,PA-1,22.4 µM (active)
Cn1ncnc1[C@H]1c2n[nH]c(=O)c3cc(F)cc(c23)N[C@@H]1c1ccc(F)cc1,Potency,PA-1,1 µM (active)
same,Potency,SKOV3,inactive
same,Potency,Tov-21-G,inactive
COc1cc(NC(=O)c2cccc(-n3cc(NC(=O)Nc4cccc(C)c4)cn3)c2)cc(OC)c1OC,Potency,PA-1,inactive
COC(=O)N1CCC(n2ncc3c(N4CCOCC4)nc(-c4ccc(NC(=O)NC5CC5)cc4)nc32)CC1,Potency,PA-1,1.41 µM (active)
C=CC(=O)Nc1ccc(CN2C(=O)N(c3cc(OC)cc(OC)c3)Cc3cnc(Nc4ccc(N5CCN(C)CC5)cc4)nc32)cc1,Potency,PA-1,inactive
same,Potency,SKOV3,15.8 µM (active)
C=C1C(=O)OC2/C=C(\COC(C)=O)CC/C=C(\C=O)CC(OC(=O)C(C)CC)C12 (stereo unspecified),Potency,PA-1,11.2 µM (active)
NCC1CCN(c2nccc(-c3ccc4ccccc4c3)n2)CC1,Potency,PA-1,14.1 µM (active)
same,Potency,SKOV3,22.4 µM (active)
C=CS(=O)(=O)NC1CCN(C(=O)CNc2cc(I)c(Cl)cc2OC)CC1,Potency,PA-1,10 µM (active)
same,Potency,SKOV3,inactive
COc1cc(N2CCC(N3CCN(C)CC3)CC2)ccc1Nc1ncc(Cl)c(Nc2ccccc2P(C)(C)=O)n1,Potency,PA-1,11.2 µM (active)
same,Potency,SKOV3,8.91 µM (active)
same,Potency,Tov-21-G,7.08 µM (active)
CC1CCC/C=C/C(=O)c2c(O)cc(O)cc2CC(=O)O1 (stereo unspecified),Potency,PA-1,5.62 µM (active)
same,Potency,SKOV3,22.4 µM (active)
CC(C)n1nc(C#Cc2ccccc2)c2c(N)ncnc21,Potency,PA-1,inactive
COc1c(C)cnc(Cn2cc(C#CCC(C)(C)O)c3c(Cl)nc(N)nc32)c1C,Potency,PA-1,0.282 µM (active)
same,Potency,SKOV3,0.251 µM (active)
COC(=O)C1=CO[C@@H](O[C@@H]2O[C@H](CO)[C@@H](O)[C@H](O)[C@H]2O)[C@H]2[C@@H]1C=C[C@]21C=C([C@H](C)OC(=O)/C=C/c2ccc(O)cc2)C(=O)O1,Potency,PA-1,12.6 µM (active)
same,Potency,SKOV3,8.91 µM (active)
OC1C=C2C3CN(Cc4cc5c(cc43)OCO5)C2CC1O (stereo unspecified),Potency,PA-1,14.1 µM (active)
CC12CCC(OC3OC(CO)C(O)C(O)C3OC3OC(CO)C(O)C(O)C3O)CC1CCC1C2CCC2(C)/C(=C3/COC(=O)C3)CCC12O (stereo unspecified),Potency,PA-1,inactive
same,Potency,SKOV3,inactive
O=C(NCC1(N2CCN(c3ccccc3)CC2)CCOCC1)c1cccnc1Sc1ccccc1,Potency,PA-1,inactive
same,Potency,SKOV3,inactive
same,Potency,Tov-21-G,inactive
C/C=C(\C)C(=O)OC1C(C)C2(O)C(C=C(CO)CC3(O)C(=O)C(C)=CC32)C2C(C)(C)C12OC(C)=O (stereo unspecified),Potency,PA-1,inactive
same,Potency,SKOV3,inactive
same,Potency,Tov-21-G,inactive
same,Potency,Tov112D,inactive
Cc1cc(-c2ncc(-c3cccnc3)cc2/C=C/c2ccccc2)cnc1-c1cccnc1,Potency,PA-1,inactive
same,Potency,SKOV3,inactive
same,Potency,Tov-21-G,inactive
same,Potency,Tov112D,inactive
CC(C)[C@@H](c1ccc(C(F)(F)F)cc1CN(Cc1cc(C(F)(F)F)cc(C(F)(F)F)c1)c1nnn(C)n1)N1CCC(C(=O)O)CC1,Potency,PA-1,inactive
same,Potency,SKOV3,inactive
same,Potency,Tov-21-G,inactive
same,Potency,Tov112D,inactive
Cc1nc(Nc2ccc(F)cc2)nc(N2CCc3ccccc3C2C)c1C (stereo unspecified),Potency,PA-1,inactive
same,Potency,SKOV3,inactive
same,Potency,Tov-21-G,inactive
same,Potency,Tov112D,inactive
COc1ccc(-n2c(SCCCN3C(=O)c4cccc5cccc(c45)C3=O)nnc2-c2ccncc2)cc1,Potency,PA-1,inactive
same,Potency,SKOV3,inactive
same,Potency,Tov-21-G,inactive
same,Potency,Tov112D,inactive
CC(NCCCc1cccc(C(F)(F)F)c1)c1cccc2ccccc12 (stereo unspecified),Potency,PA-1,inactive
same,Potency,SKOV3,inactive
same,Potency,Tov-21-G,inactive
same,Potency,Tov112D,inactive
CC(=O)O[C@@H]1C2=C(O)C(=O)[C@](C)(OC(C)=O)C(=O)C2=CO[C@@]12O[C@@H](C)CC[C@H]2OC(C)=O,Potency,PA-1,inactive
same,Potency,SKOV3,inactive
same,Potency,Tov-21-G,inactive
same,Potency,Tov112D,inactive
CC(=O)OC1CC(C)C2(CCC3(CC(=O)OC3O)O2)C2(C)CCCC(C)(C)C12 (stereo unspecified),Potency,PA-1,inactive
same,Potency,SKOV3,inactive
same,Potency,Tov-21-G,inactive
same,Potency,Tov112D,inactive
Cc1cnn(-c2ccccc2)c1NC(=O)COCc1ccccc1,Potency,PA-1,inactive
same,Potency,SKOV3,inactive
same,Potency,Tov-21-G,inactive
same,Potency,Tov112D,inactive
C=C1CC[C@@H]2[C@](C)(CO)[C@H](O)CC[C@@]2(C)[C@@H]1/C=C/C1=CCOC1=O,Potency,PA-1,inactive
same,Potency,SKOV3,inactive
same,Potency,Tov-21-G,inactive
same,Potency,Tov112D,inactive
C[C@@H]1O[C@@H](O[C@H]2[C@H](O[C@H]3CC[C@@]4(C)C(CC[C@]5(C)C4C=C[C@]46OC[C@@]7(CCC(C)(C)C[C@H]74)[C@@H](O[C@@H]4O[C@@H](C)[C@H](O)[C@@H](O)[C@H]4O)C[C@]65C)[C@]3(C)CO)O[C@H](CO)[C@@H](O)[C@@H]2O[C@@H]2O[C@H](CO)[C@@H](O)[C@H](O)[C@H]2O)[C@H](O)[C@H](O)[C@H]1O (stereo partly specified),"activity change, negative = cytotoxicity",PA-1,2.51% [at 11.6 µM]
same,"activity change, negative = cytotoxicity",SKOV3,-8.52% [at 11.6 µM]
same,"activity change, negative = cytotoxicity",Tov-21-G,-2.59% [at 11.6 µM]
same,"activity change, negative = cytotoxicity",Tov112D,-0.84% [at 11.6 µM]
C=C1CC2OC(=O)C(=C)C2C(O)/C=C(\C)CCC1O (stereo unspecified),Potency,PA-1,inactive
same,Potency,SKOV3,inactive
same,Potency,Tov-21-G,inactive
same,Potency,Tov112D,inactive
CC(=O)O[C@H]1C[C@@](O)(C(C)C)[C@@H]2[C@@H](OC(=O)c3ccc(O)cc3)CC(C)=CC[C@@]12C,Potency,PA-1,inactive
same,Potency,SKOV3,inactive
same,Potency,Tov-21-G,inactive
same,Potency,Tov112D,inactive
CCOC(=O)N1c2ccc(C(F)(F)F)cc2C(N(Cc2cc(C(F)(F)F)cc(C(F)(F)F)c2)C(=O)OC)CC1CC (stereo unspecified),Potency,PA-1,inactive
same,Potency,SKOV3,inactive
same,Potency,Tov-21-G,inactive
same,Potency,Tov112D,inactive
COC(=O)c1ccc2c(c1)nc(NC(=O)c1ccccc1)n2CCCc1ccccc1,Potency,PA-1,inactive
same,Potency,SKOV3,inactive
same,Potency,Tov-21-G,inactive
same,Potency,Tov112D,inactive
C[C@@H](O[C@H]1OCCN(Cc2nn(P(=O)(O)O)c(=O)[nH]2)[C@H]1c1ccc(F)cc1)c1cc(C(F)(F)F)cc(C(F)(F)F)c1,Potency,PA-1,inactive
same,Potency,SKOV3,inactive
same,Potency,Tov-21-G,inactive
same,Potency,Tov112D,inactive
O=C(N[C@H](Cc1cscn1)C(=O)N[C@@H](CC1CCCCC1)[C@@H](O)[C@@H](O)C1CC1)c1nc2ccccc2[nH]1,Potency,PA-1,inactive
same,Potency,SKOV3,inactive
same,Potency,Tov-21-G,inactive
same,Potency,Tov112D,inactive
CC(=O)c1ccc2c(c1)[C@H](NC(=O)c1ccc(F)c(Cl)c1)[C@H](O)C(C)(C)O2,Potency,PA-1,inactive
same,Potency,SKOV3,inactive
same,Potency,Tov-21-G,inactive
same,Potency,Tov112D,inactive
O=C(N[C@H]1CCN(C(=O)c2cc(C(F)(F)F)cc(C(F)(F)F)c2)[C@H](Cc2ccc(Cl)cc2)C1)c1ccnc2ccccc12,Potency,PA-1,inactive
same,Potency,SKOV3,inactive
same,Potency,Tov-21-G,inactive
same,Potency,Tov112D,inactive
O=C(c1ccc(Cl)cc1)N1CCN(c2ccnc3cc(Cl)ccc23)CC1,Potency,PA-1,inactive
same,Potency,SKOV3,inactive
same,Potency,Tov-21-G,inactive
same,Potency,Tov112D,inactive
